# Source: the supplement of paper PMC11732987, “Enantioselective OTUD7B fragment discovery through chemoproteomics screening and high-throughput optimisation” (Communications Chemistry, 2025)
# Values without a mark were called inactive.
# What was measured:
# Assay in all cases: log2 ratio of Biotin-Ahx-Ub-VS probe labelling (fragment/DMSO); higher = less target engagement (more negative = stronger competition), active = hit call of the paper (q ≤ 0.05, log2 ratio ≤ -1)
# Settings in all cases: compound concentration: 200 uM; treatment time: 3 h
# USP19 = target: T1, USP19 (UniProt O94966)
# T1 sequence (whole entry): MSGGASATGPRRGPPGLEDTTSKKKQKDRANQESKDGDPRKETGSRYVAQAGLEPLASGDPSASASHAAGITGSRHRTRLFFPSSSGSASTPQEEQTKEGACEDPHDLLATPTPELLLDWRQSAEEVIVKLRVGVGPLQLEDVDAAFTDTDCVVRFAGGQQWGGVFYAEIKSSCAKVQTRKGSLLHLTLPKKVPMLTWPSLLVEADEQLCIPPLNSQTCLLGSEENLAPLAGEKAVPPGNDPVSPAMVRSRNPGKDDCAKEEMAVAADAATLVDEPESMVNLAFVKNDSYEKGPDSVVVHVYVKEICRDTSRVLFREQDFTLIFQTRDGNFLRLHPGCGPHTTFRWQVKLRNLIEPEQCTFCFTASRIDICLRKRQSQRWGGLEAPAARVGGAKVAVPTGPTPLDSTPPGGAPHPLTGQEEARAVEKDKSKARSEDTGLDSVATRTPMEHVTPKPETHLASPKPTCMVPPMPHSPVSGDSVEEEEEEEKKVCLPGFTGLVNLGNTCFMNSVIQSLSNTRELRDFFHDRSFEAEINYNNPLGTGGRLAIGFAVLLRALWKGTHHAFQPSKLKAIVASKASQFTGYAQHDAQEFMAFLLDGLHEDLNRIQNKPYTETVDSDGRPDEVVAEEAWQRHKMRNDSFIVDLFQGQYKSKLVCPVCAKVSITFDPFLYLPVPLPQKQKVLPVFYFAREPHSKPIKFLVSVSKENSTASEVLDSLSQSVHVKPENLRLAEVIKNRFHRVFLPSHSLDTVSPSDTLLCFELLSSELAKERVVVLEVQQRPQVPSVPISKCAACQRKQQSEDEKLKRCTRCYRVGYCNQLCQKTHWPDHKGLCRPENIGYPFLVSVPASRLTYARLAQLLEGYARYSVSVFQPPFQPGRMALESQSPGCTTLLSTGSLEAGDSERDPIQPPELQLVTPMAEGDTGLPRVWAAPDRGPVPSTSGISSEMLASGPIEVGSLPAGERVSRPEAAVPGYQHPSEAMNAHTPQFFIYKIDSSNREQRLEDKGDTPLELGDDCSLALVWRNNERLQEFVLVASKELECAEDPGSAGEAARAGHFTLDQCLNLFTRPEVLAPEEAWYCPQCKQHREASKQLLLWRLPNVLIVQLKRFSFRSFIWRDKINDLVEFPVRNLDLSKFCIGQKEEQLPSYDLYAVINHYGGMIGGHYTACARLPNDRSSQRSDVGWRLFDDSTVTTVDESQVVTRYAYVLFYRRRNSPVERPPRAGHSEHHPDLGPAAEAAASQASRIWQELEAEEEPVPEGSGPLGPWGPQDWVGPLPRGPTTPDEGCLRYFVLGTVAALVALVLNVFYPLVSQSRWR
# Method in brief: (§1)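 Labelled DUBs from HEK293T lysate were NeutrAvidin-enriched, digested with LysC and trypsin, and run by diaPASEF LC-MS/MS. Before that, each 495 µg sample in Tris/CHAPS/IGEPAL buffer with protease inhibitors was treated in triplicate with fragment at 200 µM or vehicle for 3 h, then with Biotin-Ahx-Ub-VS at 0.5 µM final for 1 h. Values are average log2 ratios of fragment over vehicle by unpaired t-test, based on global-median-normalised Spectronaut label-free quantities from proteins with ≥2 unique peptides.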
# USP22 = target: T2, USP22 (UniProt Q9UPT9)
# T2 sequence (whole entry): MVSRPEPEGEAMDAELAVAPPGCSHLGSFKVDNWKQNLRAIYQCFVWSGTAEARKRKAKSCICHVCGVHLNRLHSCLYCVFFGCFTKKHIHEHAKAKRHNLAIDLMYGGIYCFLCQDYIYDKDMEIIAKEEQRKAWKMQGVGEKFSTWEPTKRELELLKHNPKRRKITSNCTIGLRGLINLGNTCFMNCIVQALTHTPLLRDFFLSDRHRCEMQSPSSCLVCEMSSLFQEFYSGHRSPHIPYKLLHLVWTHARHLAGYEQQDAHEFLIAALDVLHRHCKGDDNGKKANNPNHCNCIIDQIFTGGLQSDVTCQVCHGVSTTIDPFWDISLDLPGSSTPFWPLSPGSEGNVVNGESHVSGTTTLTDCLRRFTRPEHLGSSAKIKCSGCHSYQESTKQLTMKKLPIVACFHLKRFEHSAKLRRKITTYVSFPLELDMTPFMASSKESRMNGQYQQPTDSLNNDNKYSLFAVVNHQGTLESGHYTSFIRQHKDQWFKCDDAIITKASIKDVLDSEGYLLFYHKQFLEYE
# Method in brief: as §1
# USP24 = USP24 (UniProt Q9UPU5)
# Method in brief: as §1
# USP25 = target: T3, USP25 (UniProt Q9UHP3)
# T3 sequence (whole entry): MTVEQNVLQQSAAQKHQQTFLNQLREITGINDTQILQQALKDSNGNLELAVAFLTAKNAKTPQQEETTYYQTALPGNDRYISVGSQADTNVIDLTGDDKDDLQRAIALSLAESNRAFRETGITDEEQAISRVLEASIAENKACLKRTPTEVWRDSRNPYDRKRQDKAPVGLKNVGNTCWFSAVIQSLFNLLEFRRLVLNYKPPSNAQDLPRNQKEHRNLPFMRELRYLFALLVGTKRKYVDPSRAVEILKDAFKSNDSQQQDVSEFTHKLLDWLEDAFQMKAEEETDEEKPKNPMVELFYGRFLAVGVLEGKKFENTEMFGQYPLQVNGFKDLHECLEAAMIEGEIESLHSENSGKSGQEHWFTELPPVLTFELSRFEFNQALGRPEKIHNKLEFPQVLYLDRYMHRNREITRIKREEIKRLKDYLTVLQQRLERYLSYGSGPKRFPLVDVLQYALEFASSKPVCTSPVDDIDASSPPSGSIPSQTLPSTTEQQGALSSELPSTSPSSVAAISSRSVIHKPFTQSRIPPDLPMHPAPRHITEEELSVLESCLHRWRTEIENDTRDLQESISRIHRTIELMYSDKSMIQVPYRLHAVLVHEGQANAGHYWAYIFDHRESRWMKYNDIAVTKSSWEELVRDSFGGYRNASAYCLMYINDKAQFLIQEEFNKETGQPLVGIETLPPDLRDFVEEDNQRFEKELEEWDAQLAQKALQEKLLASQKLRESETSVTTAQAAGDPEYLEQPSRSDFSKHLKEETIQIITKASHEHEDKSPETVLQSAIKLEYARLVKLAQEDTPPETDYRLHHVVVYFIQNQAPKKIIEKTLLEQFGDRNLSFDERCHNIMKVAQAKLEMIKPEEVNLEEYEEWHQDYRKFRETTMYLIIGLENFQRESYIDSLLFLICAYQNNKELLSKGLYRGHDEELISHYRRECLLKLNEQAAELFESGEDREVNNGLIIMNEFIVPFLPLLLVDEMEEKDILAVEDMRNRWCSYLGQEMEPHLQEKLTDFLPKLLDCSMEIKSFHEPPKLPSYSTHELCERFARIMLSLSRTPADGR
# Method in brief: as §1
# USP28 = target: T4, USP28 (UniProt Q96RU2)
# T4 sequence (whole entry): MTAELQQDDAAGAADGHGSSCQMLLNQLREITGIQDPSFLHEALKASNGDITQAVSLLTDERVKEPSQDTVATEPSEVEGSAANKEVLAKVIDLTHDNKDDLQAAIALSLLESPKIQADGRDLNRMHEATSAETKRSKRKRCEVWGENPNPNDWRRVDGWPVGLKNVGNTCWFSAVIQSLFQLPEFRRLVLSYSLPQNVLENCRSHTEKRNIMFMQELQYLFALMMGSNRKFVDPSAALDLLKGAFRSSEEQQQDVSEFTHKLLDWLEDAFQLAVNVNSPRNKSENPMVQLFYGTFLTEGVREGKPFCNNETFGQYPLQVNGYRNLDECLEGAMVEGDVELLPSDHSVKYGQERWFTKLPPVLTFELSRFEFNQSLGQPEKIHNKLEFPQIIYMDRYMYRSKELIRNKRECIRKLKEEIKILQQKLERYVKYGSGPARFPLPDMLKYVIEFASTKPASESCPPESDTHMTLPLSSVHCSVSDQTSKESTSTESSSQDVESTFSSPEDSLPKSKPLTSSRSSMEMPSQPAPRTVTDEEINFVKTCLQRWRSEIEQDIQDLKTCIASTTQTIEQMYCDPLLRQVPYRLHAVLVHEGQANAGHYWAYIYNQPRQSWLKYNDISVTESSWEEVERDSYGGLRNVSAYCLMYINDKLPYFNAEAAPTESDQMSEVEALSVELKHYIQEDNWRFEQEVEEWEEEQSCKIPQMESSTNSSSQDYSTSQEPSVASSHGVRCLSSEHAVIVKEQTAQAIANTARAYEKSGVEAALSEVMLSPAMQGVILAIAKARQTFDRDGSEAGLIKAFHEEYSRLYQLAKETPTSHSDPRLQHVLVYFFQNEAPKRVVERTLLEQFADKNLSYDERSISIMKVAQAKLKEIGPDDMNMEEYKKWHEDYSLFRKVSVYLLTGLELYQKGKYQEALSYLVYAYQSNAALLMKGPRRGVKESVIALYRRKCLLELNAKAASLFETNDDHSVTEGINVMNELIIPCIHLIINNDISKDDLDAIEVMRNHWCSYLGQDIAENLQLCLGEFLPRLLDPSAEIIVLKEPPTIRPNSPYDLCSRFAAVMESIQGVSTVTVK
# Method in brief: as §1
# USP24, sequence (Q9UPU5 whole entry): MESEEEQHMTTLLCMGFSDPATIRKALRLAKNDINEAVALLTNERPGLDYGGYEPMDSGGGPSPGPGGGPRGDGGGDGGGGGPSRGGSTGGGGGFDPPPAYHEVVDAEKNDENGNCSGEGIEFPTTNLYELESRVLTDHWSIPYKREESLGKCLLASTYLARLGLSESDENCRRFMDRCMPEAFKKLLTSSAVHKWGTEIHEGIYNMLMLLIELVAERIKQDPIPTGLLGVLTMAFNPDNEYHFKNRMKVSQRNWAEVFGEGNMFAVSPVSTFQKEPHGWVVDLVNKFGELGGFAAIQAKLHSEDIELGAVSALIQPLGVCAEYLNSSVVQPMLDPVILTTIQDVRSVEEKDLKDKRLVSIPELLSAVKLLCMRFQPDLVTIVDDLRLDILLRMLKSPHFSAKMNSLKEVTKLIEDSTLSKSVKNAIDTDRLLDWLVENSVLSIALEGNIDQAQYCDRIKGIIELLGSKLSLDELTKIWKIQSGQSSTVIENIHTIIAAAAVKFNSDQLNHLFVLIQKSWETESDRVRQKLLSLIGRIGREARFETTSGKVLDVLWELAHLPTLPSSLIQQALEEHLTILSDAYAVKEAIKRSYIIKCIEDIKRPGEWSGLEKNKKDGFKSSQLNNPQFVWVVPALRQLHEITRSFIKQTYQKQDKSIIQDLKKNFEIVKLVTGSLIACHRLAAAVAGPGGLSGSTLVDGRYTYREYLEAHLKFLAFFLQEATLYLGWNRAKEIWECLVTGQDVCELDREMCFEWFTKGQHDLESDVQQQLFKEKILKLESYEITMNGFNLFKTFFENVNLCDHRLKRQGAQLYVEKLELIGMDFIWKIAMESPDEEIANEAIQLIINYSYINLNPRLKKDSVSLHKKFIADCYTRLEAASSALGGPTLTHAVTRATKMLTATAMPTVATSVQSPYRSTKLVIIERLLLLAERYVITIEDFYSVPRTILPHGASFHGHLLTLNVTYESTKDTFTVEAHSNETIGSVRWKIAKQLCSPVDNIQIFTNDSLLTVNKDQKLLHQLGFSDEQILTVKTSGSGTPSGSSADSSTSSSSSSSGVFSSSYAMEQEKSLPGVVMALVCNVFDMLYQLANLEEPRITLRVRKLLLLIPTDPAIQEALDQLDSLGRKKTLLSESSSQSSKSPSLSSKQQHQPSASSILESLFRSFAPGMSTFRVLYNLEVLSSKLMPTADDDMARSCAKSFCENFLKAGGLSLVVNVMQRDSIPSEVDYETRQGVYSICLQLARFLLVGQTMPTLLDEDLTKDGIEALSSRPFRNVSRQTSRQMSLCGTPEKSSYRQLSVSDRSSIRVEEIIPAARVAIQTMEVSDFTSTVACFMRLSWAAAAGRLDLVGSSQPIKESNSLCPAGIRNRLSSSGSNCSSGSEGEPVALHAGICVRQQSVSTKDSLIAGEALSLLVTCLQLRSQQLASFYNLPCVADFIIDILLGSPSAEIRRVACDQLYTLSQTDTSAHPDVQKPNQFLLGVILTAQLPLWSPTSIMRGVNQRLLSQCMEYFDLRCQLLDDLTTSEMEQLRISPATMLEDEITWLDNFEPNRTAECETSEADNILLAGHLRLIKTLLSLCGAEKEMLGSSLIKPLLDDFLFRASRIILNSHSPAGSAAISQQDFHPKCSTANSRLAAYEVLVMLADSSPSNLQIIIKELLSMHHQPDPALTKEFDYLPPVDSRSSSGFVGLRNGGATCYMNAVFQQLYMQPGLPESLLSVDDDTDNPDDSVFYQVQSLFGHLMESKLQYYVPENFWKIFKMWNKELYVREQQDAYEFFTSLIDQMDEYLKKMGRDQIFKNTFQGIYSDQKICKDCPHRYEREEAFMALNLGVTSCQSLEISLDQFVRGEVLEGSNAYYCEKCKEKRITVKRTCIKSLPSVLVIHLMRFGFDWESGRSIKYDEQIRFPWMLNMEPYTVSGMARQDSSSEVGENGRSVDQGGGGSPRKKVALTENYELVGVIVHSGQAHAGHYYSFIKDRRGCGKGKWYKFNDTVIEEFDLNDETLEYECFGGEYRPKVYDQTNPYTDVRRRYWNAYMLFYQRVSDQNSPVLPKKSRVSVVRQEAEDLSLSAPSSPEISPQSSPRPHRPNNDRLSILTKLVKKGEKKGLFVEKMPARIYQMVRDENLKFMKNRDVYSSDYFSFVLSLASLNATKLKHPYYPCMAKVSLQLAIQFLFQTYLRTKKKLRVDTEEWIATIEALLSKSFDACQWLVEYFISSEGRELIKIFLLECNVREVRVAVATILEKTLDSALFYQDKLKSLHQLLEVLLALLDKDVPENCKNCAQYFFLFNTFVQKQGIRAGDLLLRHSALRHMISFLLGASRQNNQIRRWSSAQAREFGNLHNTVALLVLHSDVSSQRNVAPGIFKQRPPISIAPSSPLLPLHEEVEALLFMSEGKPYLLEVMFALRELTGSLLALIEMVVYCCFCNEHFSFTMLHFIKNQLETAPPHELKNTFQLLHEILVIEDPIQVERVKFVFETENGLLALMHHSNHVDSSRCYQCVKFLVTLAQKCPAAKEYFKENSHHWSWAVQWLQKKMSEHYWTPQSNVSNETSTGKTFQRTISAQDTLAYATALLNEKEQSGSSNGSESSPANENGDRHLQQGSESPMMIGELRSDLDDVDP
compound,measurement,setting,value
COc1ccc(Cl)cc1NC(=O)CCl,log2 ratio of Biotin-Ahx-Ub-VS probe labelling,USP19,-0.52
same,log2 ratio of Biotin-Ahx-Ub-VS probe labelling,USP22,-0.388
same,log2 ratio of Biotin-Ahx-Ub-VS probe labelling,USP24,-1.54 (active)
same,log2 ratio of Biotin-Ahx-Ub-VS probe labelling,USP25,-0.784
same,log2 ratio of Biotin-Ahx-Ub-VS probe labelling,USP28,-0.959
